# In the library only some 8.2% were active in any assay of this set; here they are far more common.
# MCF10A rerep: induces DNA re-replication in MCF 10a normal breast cells; MCF 10A DNA re-replication, Hoechst nuclear intensity, 48 h; Potency, µM (top dose mostly 46.1 µM), without a hit: top-dose activity, positive = re-replication, hits mostly activators; 350,000 compounds, 2.9% hits; AID 624296; note: % of control where 0% means no effect; nearly all actives have a fitted effect of over 50% in size
# KB-3-1 tox: KB-3-1 parental cell cytotoxicity; KB-3-1 viability, CellTiter-Glo ATP luminescence, 72 h; 400,000 compounds, 1.4% hits; Potency, µM (series often up to 46.1 µM), actives largely listed as cytotoxic; AID 1347075; note: % is set by controls: 0 for no effect and ±100 for the full control effect; nearly all actives have a fitted effect of over 60% in size
#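 Screening of KB-3-1 cells (DMEM, 10% FBS, phenol-red free) ran from lowest to highest compound concentration; after 72 h at 37 °C viability was read luminescently and curves fitted.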
# SW480 rerep: induces DNA re-replication in SW480 colon adenocarcinoma cells; 340,000 compounds, 1.8% hits; SW480 DNA re-replication, Hoechst DNA content imaging, 48 h; Potency, µM (series often up to 46.1 µM), for inactives: at the highest dose re-replication activation, usual class: activators; note: % of control where 0% means no effect; nearly all actives have a fitted effect of over 55% in size
#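 Compounds, transferred as 23 nL by pin tool, were incubated with cells for 48 hr; DNA content per nucleus was then quantified by Hoechst staining and fluorescence plate imaging.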
# ELG1 DNA repair: ELG1-dependent DNA repair inhibition | HEK293T ELG1-luciferase reporter, luminescence, 16 h; DNA damage induced by 5-fluorouridine | Potency, µM (titrated, usually from 46.1 µM), for inactives: at the highest dose activity change, negative = inhibition, usual class: inhibitors | 330,000 compounds, 2.3% hits; note: % is set by controls: 0 for no effect and ±100 for the full control effect; nearly all actives have a fitted effect of over 55% in size
#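 In this reporter screen, reduction of luminescence relative to DMSO vehicle indicated activity. Compounds and 5-fluorouridine were added together to 2,000 cells per well, incubated for 16 hr at 37 °C, then developed with ONE-Glo.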
# KB-V1 cytotox: kills drug-selected multidrug resistant KB-V1 cells; Potency, µM (highest dose often 46.1 µM), most hits filed as cytotoxic; KB-V1 MDR cells viability, CellTiter-Glo, 72 h; 400,000 compounds, 3.4% hits; AID 1347076; note: % is set by controls: 0 for no effect and ±100 for the full control effect; nearly all actives have a fitted effect of over 60% in size
#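 Compound-treated KB-V1 multidrug-resistant cells, 72 h, 37 degrees C; viability by CellTiter-Glo. Fitted qHTS curves give the values.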
# An asterisk follows results filed as active; i = inactive; ? = inconclusive; . = no result given; ! = not active in a repeat. Calls come from the whole dose curve; as a rule, active = well fitted curve in the direction sought with a large enough effect; inconclusive = small, poorly fitted or top-dose-only effect, or another doubt; inactive = no such curve, though single readings can be large; an effect the other way counts as inactive or inconclusive. Potency is the fitted concentration of half-maximal effect.
SMILES,MCF10A rerep,KB-3-1 tox,SW480 rerep,ELG1 DNA repair,KB-V1 cytotox
COc1ccccc1NC(=O)CC(=O)CSc1nnc(-c2ccc(C)cc2)n1-c1ccccc1,-1.6%,i,-65.0%,6.0%,13µM*
Cc1cccc(NC(=O)CN2C(=O)c3cccc4cccc2c34)c1C,.,i,.,.,i
CC1(NC(=O)NCCCCCCNC(=O)NC2(C)CCS(=O)(=O)C2)CCS(=O)(=O)C1 (centres undefined),-1.1%,i,-18.6%,20.6%,i
Cc1ccc(C2=CC(c3ccccc3)n3ncnc3N2)c(C)c1 (centres undefined),9.4%,i,-11.4%,.,i
Cc1cc(O)c(C(C)C)cc1C1(c2cc(C(C)C)c(O)cc2C)OC(=O)c2ccccc21,9.2µM*,?,?,16.4µM*,?
COc1ccccc1OCCCn1c(=O)sc2ccccc21,15.0%,i,-1.0%,?,14.6µM*
O=[N+]([O-])c1ccc(NN=Cc2cccc([N+](=O)[O-])c2)cc1,23.1µM*,i,25.3%,.,i
CC1(C)CC(=O)C=C(C#CC2(O)CCCCC2)C1,.,23.1µM*,.,.,16.4µM*
COc1cc(OC)cc(-c2c(-c3cccs3)c3cc(-c4ccn[nH]4)ccc3n2C)c1,24.5%,?,-6.2%,?,i
COC(=O)c1ccc(NC(=O)CNCc2ccncc2)cc1,-1.1%,i,-49.4%,-1.2%,i
Clc1ccc(Cn2nc(-c3ccccc3)nc2-c2ccccc2)cc1,?,i,2.9%,?,i
O=C(NCCOc1ccccc1)c1ccc2n[nH]nc2c1,4.4%,i,4.61µM*,?,?
Clc1cccc(Cc2c(-c3ccccc3)nc3c4ccccc4ccn23)c1,.,i,.,.,i
CC1CCN(S(=O)(=O)c2ccc(C(=O)Nc3ccccc3-c3nc4ccccc4[nH]3)cc2)CC1,1.5%,?,1.1%,16.4µM*,16.4µM*
CCCCOC(=O)C1=C(C)NC(=O)NC1c1cccc([N+](=O)[O-])c1 (centres undefined),-2.0%,i,-18.8%,6.51µM*,i
CCOC(=O)N1CCc2c(sc(NC(=O)CN3CCOCC3)c2C#N)C1,?,i,-1.6%,?,?
COc1ccc(C(=O)N/N=C/c2sc3ccccc3c2O)cc1,?,7.31µM*,5.17µM*,?,?
O=C1N(CCCN2C(=O)C3(OCCO3)c3ccccc32)c2ccccc2C12OCCO2,4.7%,i,-9.7%,-23.0%,11.6µM*
COc1ccc(-c2ccc(-c3nc4ccc(C)cn4c3NC3CCCCC3)cc2OC)cc1,?,?,?,?,16.4µM*!
COc1ccc(CCNC(=O)c2ccc(CN3CCC(Cc4ccccc4)CC3)cc2)cc1OC,5.8%,i,-3.1%,-16.3%,3.66µM*
CN(C)S(=O)(=O)c1cccc(COc2ccccc2C(=O)Nc2ccccc2)c1,?,i,-2.7%,?,i
O=C(Nc1cc(C(F)(F)F)ccc1-n1cncn1)c1ccc(Br)cc1,0.6%,i,-2.4%,-5.1%,?
CC(C)=N/N=c1\scc(C)n1Cc1ccco1,13.7%,i,-6.1%,-4.2%,i
Cc1cccc(OCCn2nnc3sc4c(c3c2=O)CCCC4)c1,.,i,.,.,i
CCSc1nsc(NC(=O)Nc2ccc(F)cc2F)n1,?,?,0.0%,?,14.6µM*
Cc1cccc(NCC(=O)N/N=C/c2cccc(Br)c2)c1,25.6%,i,-2.0%,-7.8%,?
COc1cccc(S(=O)(=O)N(C)C[C@H]2OCc3cnnn3CCCC(=O)N([C@H](C)CO)C[C@H]2C)c1,.,i,.,.,i
C=CC(C)(C)c1[nH]cnc1/C=C1\NC(=O)C(C(C)C)NC1=O (centres undefined),?,5.8µM*,?,-19.8%,i
O=C(CCS(=O)(=O)c1cccc2nonc12)N1CCOCC1,-0.5%,i,-0.9%,3.4%,i
O=C(Nc1ccc2c(c1)OCO2)c1ccc(Br)c(S(=O)(=O)N2CCCC2)c1,17.0%,?,-7.2%,20.6µM*,5.17µM*
